# Source: PubChem
# Compounds with a hit are over-represented: about 4.7% of the library has one in this group of screens.
# TRHR enhancer: qHTS for Small Molecule Agonists and Allosteric Enhancers of Human TRH Receptor: Primary Screen for Enhancers | TRHR cells, fluo-8 calcium fluorescence, EC20 TRH enhancement | enhancement, % at 2 µM | 360,000 tested, 0.66% active | AID 493056, 2011; in the data active = enhancement above about 30%; note: 0% is about no effect
#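 Enhancer read-out: after compound pinning and an initial kinetic agonist-mode read, an EC20 of TRH (10 nM final) was injected and fluo-8 calcium signal (Ex 480/Em 530) followed at 1 s/cycle for 100 cycles in TRHR-expressing cells.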
# D1 potentiator: Potentiators of Human D1 Dopamine Receptor: qHTS | HEK293 TREx D1 cells, calcium flux, dopamine EC20 potentiation | AID 504651, 2011 | D(1A) dopamine receptor (Homo sapiens), P21728 | potentiation, % at 10 µM | 360,000 tested, 0.036% active; in the data active = potentiation above about 30%; note: 0% is about no effect
# Target sequence (P21728 whole entry, looked up): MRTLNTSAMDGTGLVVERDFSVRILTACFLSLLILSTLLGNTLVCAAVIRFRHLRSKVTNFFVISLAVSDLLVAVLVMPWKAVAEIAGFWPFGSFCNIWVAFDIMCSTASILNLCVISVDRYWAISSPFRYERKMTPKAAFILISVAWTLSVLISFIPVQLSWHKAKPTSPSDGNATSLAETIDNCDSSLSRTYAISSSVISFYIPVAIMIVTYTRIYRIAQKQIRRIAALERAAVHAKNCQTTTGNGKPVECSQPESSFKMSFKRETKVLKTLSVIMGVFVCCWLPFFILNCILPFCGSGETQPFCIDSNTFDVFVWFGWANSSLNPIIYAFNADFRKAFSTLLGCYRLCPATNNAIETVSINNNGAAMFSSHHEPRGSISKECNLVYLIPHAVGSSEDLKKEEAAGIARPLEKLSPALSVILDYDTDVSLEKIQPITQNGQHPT
# D1 antagonist: Antagonist of Human D 1 Dopamine Receptor: qHTS; HEK293 TREx D1 cells, calcium flux, dopamine EC80; hits give low values; 360,000 tested, 3.2% active; activity change, negative = inhibition, % at 10 µM; D(1A) dopamine receptor (Homo sapiens), P21728; in the data active = activity change below about -30%; note: % is set by controls: 0 for no effect and ±100 for the full control effect
#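 Using tetracycline-induced force-coupled D1 Hek293 cells and a calcium dye, signals were followed for 180 s after compound, then for 180 s after EC80 dopamine, to detect inhibitors.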
# D1 agonist: Allosteric Agonists of the Human D1 Dopamine Receptor: qHTS | HEK293 T-REx D1 cells, calcium flux, agonist mode | 360,000 tested, 1% active | AID 504660, 2011 | activation, % at 2 µM; note: 0% is about no effect
#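 Agonism was scored from calcium flux recorded over 180 s (1 read/s) after pintool compound addition, following a 10-cycle baseline. Cells were inducible force-coupled HEK293 TREx D1, plated overnight at 30 C and loaded with no-wash calcium dye.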
# TRHR agonist: qHTS for Small Molecule Agonists and Allosteric Enhancers of Human TRH Receptor: Primary Screen for Agonists; Thyrotropin-releasing hormone receptor (Homo sapiens), P34981; TRHR cells, calcium flux fluo-8, FDSS agonist mode; activation, % at 2 µM; 360,000 tested, 0.18% active; AID 493084, 2011; note: 0% is about no effect
#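 Agonist-mode FDSS calcium read (Ex 480/Em 530, 1 s cycles) in 1536-well TRHR cells with fluo-8 dye, after 10-cycle baseline and 23 nL compound addition; TRH at EC20 (10 nM final) added afterwards for the enhancer phase.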
# * hit, by the source's call; . = not tested or not shown. Cut-off read from the data, not from the text of the source, unless noted: active = activation above about 30%; inactive = the rest.
SMILES,TRHR enhancer,D1 potentiator,D1 antagonist,D1 agonist,TRHR agonist
O=C(NC1CCCC1)C1CCN(C(=O)c2ccc(-c3ccccc3)cc2)CC1,-5,-2,-38*,5,-1
COc1ccc(CCNC(=O)CSc2nnnn2-c2ccccc2OC)cc1OC,0,-7,-52*,14,0
COC(=O)C1CCN(CC(=O)N(C)c2c(N)n(Cc3ccccc3)c(=O)[nH]c2=O)CC1,-2,-5,-36*,0,0
c1ccc(-c2nc(N3CCCCCC3)c3ccccc3n2)nc1,-4,3,4,-2,0
O=S(=O)(NCCc1csc2nc(-c3ccccc3)nn12)c1cc(F)ccc1F,8,-1,.,12,0
CC(=O)NS(=O)(=O)c1ccc(NC(=O)C2c3ccccc3Oc3ccccc32)cc1,33*,0,-8,0,2
O=C(Nc1ccc(N2CCOCC2)cc1)c1cccc(S(=O)(=O)N2CCCC2)c1,1,1,-1,10,0
CCN(CC)c1ccc2cc(-c3nc(-c4ccccc4)no3)c(=O)oc2c1,4,9,-34*,317*,55*
COc1ccc(N2CCN(Cc3nc4c(c(=O)[nH]c(=O)n4C)n3Cc3ccccc3F)CC2)cc1,2,2,2,-1,-1
OCCn1c(-c2ccc(F)cc2)csc1=Nc1ccccc1,1,-8,-31*,6,0
COc1ccc(C(C)=O)cc1CSc1ccc(S(=O)(=O)N2CCCCC2)cn1,2,1,-44*,3,0
O=Cc1cc([N+](=O)[O-])ccc1N1CCOCC1,4,14,-39*,2,0
COc1ccc(CC(=O)OCC(=O)N2CCCc3ccccc32)cc1,-7,-3,-41*,4,1
Cc1ccc(C)c(OCCC(=O)OCC(=O)NC(=O)NC2CCCC2)c1,-7,-5,-36*,6,0
Cc1ccc(/C=N/N2CCCCC2)o1,1,-1,6,3,0
CN(C)CCCN1c2ccccc2Sc2ccccc21,12,-4,-81*,42*,2
CN(C(=O)c1ccc(NC(=O)Cc2cccc(NC(=O)C3CCCN(C(=O)CCc4ccccc4)C3)c2)cc1)C1CCCC1 (configuration not stated),-1,2,6,4,1
O=C(Nn1cnnc1)c1ccc(F)cc1,9,-7,-2,2,1
COCCOc1ccc(C(F)(F)F)cc1NC(=O)COC(=O)c1c(C)noc1C,34*,-4,25,3,-1
Cn1cc(/C=N\O)nc2c(=O)n(-c3ccccc3)c(=O)nc1-2,8,11,1,5,0
O=C(CSc1nc2c([nH]c3ccccc32)c(=O)n1-c1ccccc1)N1CCCCC1,-2,-4,-13,1,0
Cc1ccc(-n2nc3c(c2NC(=O)c2ccc4c(c2)OCO4)CS(=O)C3)c(C)c1 (configuration not stated),-14,2,-52*,1,0
CCOC(=O)CSC1=C(C#N)C(c2ccccc2)C(C(C)=O)=C(C)N1 (configuration not stated),-4,1,-31*,0,0
CCOc1ccc(/C=C/c2nc(C#N)c(NCCc3ccccc3)o2)cc1,-5,1,-37*,2,1
CC(=O)Nc1ccc(NC(=O)Nc2ccc(C)cc2C)cc1,-6,-2,-2,1,-1
SMILES,TRHR enhancer,D1 potentiator,D1 antagonist,D1 agonist,TRHR agonist
COC(=O)CCC(C)N1CCC(Oc2ccc(C(=O)N3CCCC3)cc2)CC1 (configuration not stated),2,-4,-30*,0,1
CN(CC(=O)Nc1ccc(F)cc1)C(=O)c1cccc(S(=O)(=O)N2CCN(c3ccc(F)cc3)CC2)c1,-2,-2,-39*,9,0
CCOc1ccc(-n2ccnc2SCC(=O)Nc2cc(C)ccc2C)cc1,1,-7,-46*,-1,-1
O=C(COc1ccc(Cl)cc1)NCC(c1ccco1)S(=O)(=O)c1ccc(Cl)cc1 (configuration not stated),11,-4,.,3,0
Cc1ccc(O)c(-c2ccnc3cc(-c4ccc(Cl)cc4)nn23)c1,6,-1,-6,1,1
O=c1cc(N2CCOCC2)c2ccccc2o1,-9,-3,-1,2,0
CCn1c2ccccc2c2nnc(N3CCN(c4cccc(Cl)c4)CC3)nc21,-12,-3,2,-1,0
CCOc1cccc(CNC(=O)c2ccc(N3CCCC3)c(NC(=O)NCc3ccc(F)cc3)c2)c1,0,-1,-35*,3,-1
CCN1CCN(C(c2ccc(Cl)cc2)c2c(O)cc(C)n(CCOC)c2=O)CC1 (configuration not stated),8,2,-39*,-2,0
CCOc1ccc2nc(N3CCC(C(=O)Nc4c(C)cccc4C)CC3)sc2c1,6,-2,-56*,-1,0
CCc1ccc2c(c1)c(=O)c(S(=O)(=O)c1ccccc1)cn2CC(=O)Nc1ccc(OC)cc1,10,-2,17,4,1
O=C(CSc1ncnc2c1oc1ccccc12)Nc1nc2ccccc2s1,0,4,-48*,-2,1
COc1ccc(CCNC(=O)CSc2cn(CCNC(=O)c3ccccc3F)c3ccccc23)cc1OC,0,-3,19,6,-2
NS(=O)(=O)c1ccc(CCNC(=O)CNCCc2ccccc2)cc1,-4,-6,16,1,-1
CCOC(=O)C1=C(C)NC(C)=C(C(=O)OCC)C1C(=O)OCC(=O)N(C)C1CCS(=O)(=O)C1 (configuration not stated),-4,-4,-36*,2,0
O=C(O)CSC1CC(=O)N(c2ccc(Cl)cc2)C1=O (configuration not stated),3,-3,-1,2,0
CC(C)(C)NS(=O)(=O)c1ccc(CCC(=O)Nc2ccc3c(c2)OCCO3)cc1,9,-2,5,2,0
COc1ccc(OCC(=O)Nc2ccccc2C(=O)OCc2cc(=O)n3nc(C)sc3n2)cc1,8,0,5,2,0
CCCNC(=O)c1c(NC(=O)c2ccccc2F)sc2c1CCCCC2,35*,2,18,0,0
COCCCNC(=S)N1CCCN(c2nc3c(C)c(C)ccc3cc2C#N)CC1,1,-3,-42*,-1,0
O=[S+]([O-])(NC[C@H]1CCC[C@H](CN[S+](=O)([O-])c2c(F)cccc2F)C1)c1ccc2c(c1)OCCO2,7,2,2,7,1
O=C(CNS(=O)(=O)c1ccccc1Br)OCC(=O)N1CCc2ccccc21,-3,-5,-57*,4,0
